Data taken from PubChem BioAssay (NCATS).
Inconclusive results are not listed. The source made the active and inactive calls. Calls come from the whole dose curve; as a rule, active = well fitted cell-killing curve with a large enough effect; inconclusive = small, poorly fitted or top-dose-only effect, or effect the other way; inactive = flat fitted curve, though single readings scatter.

Assays:
Test in all cases: Primary qHTS to identify gynecologic anti-cancer compounds using libraries of approved drugs and bioactive compounds (AID 1345084); note: nearly all actives have a fitted effect of over 55% in size
[1] = system: C33A; conditions: Gynecologic cancer cell panel viability, ATPlite luminescence, 48 h; series mostly up to 57.5 µM
In short: (§1)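 Cells, 1,000 per well, plated 16 h, then exposed 48 h at 37 C to compounds. Viability by ATPlite luminescence after 15 min at room temperature.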

[2] = system: CAOV3; conditions: Gynecologic cancer cell panel viability, ATPlite luminescence, 48 h; series mostly up to 57.5 µM
In short: as §1

[3] = system: CASKI; conditions: Gynecologic cancer cell panel viability, ATPlite luminescence, 48 h; series mostly up to 57.5 µM
In short: as §1

[4] = system: Es-2; conditions: Gynecologic cancer cell panel viability, ATPlite luminescence, 48 h; series mostly up to 57.5 µM
In short: as §1

[5] = system: HeLa; conditions: Gynecologic cancer cell panel viability, ATPlite luminescence, 48 h; series mostly up to 57.5 µM
In short: as §1

[6] = system: Hek293T; conditions: Gynecologic cancer cell panel viability, ATPlite luminescence, 48 h, control line for the selectivity index; series mostly up to 57.5 µM
In short: as §1

[7] = system: JEG-3; conditions: Gynecologic cancer cell panel viability, ATPlite luminescence, 48 h; series mostly up to 57.5 µM
In short: as §1

[8] = system: OV90; conditions: Gynecologic cancer cell panel viability, ATPlite luminescence, 48 h; series mostly up to 57.5 µM
In short: as §1

[9] = system: PA-1; conditions: Gynecologic cancer cell panel viability, ATPlite luminescence, 48 h; series mostly up to 57.5 µM
In short: as §1

[10] = system: Tov-21-G; conditions: Gynecologic cancer cell panel viability, ATPlite luminescence, 48 h; series mostly up to 57.5 µM
In short: as §1

[11] = system: Tov112D; conditions: Gynecologic cancer cell panel viability, ATPlite luminescence, 48 h; series mostly up to 57.5 µM
In short: as §1

Measured: Potency

CC(NC(=O)[C@H](Cc1ccccc1)NC(=O)OCc1ccccc1)C(=O)CF (some centres undefined)
inactive: [1] | [2] | [3] | [4] | [5] | [6] | [7] | [8] | [9] | [10] | [11]

C=C1C(O)CCC2(C)CC3(OC)OC(=O)C(C)=C3CC12 (centres undefined)
inactive: [1] | [2] | [3] | [4] | [5] | [6] | [7] | [8] | [9] | [10] | [11]

COc1ccc(C(=O)CC(=O)O)c2c1C=CC(C)(C)O2
inactive: [1] | [2] | [3] | [4] | [5] | [6] | [7] | [8] | [9] | [10] | [11]

CC(C)=CCC/C(C)=C/CO[C@@H]1O[C@H](CO[C@@H]2O[C@@H](CO)[C@H](O)[C@H]2O)[C@@H](O)[C@H](O)[C@H]1O
inactive: [1] | [2] | [3] | [4] | [5] | [6] | [7] | [8] | [9] | [10] | [11]

Cc1ncc(Cl)cc1NCc1ccc(C(=O)NC(CC2CCCC2)C(=O)NC2CC2)s1 (centres undefined)
inactive: [1] | [2] | [3] | [4] | [5] | [6] | [7] | [8] | [9] | [10] | [11]

CC(=O)OC1(C)CC(O)C2(O)C=COC(OC3OC(CO)C(O)C(O)C3O)C12 (centres undefined)
inactive: [1] | [2] | [3] | [4] | [5] | [6] | [7] | [8] | [9] | [10] | [11]

CSCC1OC(n2cnc3c(N)ncnc32)C(O)C1O (centres undefined)
inactive: [1] | [2] | [3] | [4] | [5] | [6] | [7] | [8] | [9] | [10] | [11]

Cn1cc(-c2c[nH]c3ncnc(N4CCOCC4)c23)cn1
inactive: [1] | [2] | [3] | [4] | [5] | [6] | [7] | [8] | [9] | [10] | [11]

O=C(O)c1cccc(CN2C(=O)/C(=C(\c3ccccc3)c3ccc(Cl)cc3)c3ccccc32)c1
inactive: [1] | [2] | [3] | [4] | [5] | [6] | [7] | [8] | [9] | [10] | [11]

OC[C@H]1O[C@@H](Oc2cc(O)cc(-c3cc4ccc(O[C@@H]5O[C@H](CO)[C@@H](O)[C@H](O)[C@H]5O)cc4o3)c2)[C@H](O)[C@@H](O)[C@@H]1O
inactive: [1] | [2] | [3] | [4] | [5] | [6] | [7] | [8] | [9] | [10] | [11]

COc1cc(/C=C/C(=O)O[C@@H]2O[C@H](CO)[C@@H](O)[C@H](O)[C@H]2O)ccc1O
inactive: [1] | [2] | [3] | [4] | [5] | [6] | [7] | [8] | [9] | [10] | [11]

C=CC(C)(CC/C=C(\C)C(=O)OC)OC1OC(COC(=O)CC(C)(O)CC(=O)O)C(O)C(O)C1O (centres undefined)
inactive: [1] | [2] | [3] | [4] | [5] | [6] | [7] | [8] | [9] | [10] | [11]

CC1CCCCCCCc2cc(O)cc(O)c2C(=O)O1 (centres undefined)
inactive: [1] | [2] | [3] | [4] | [5] | [6] | [7] | [8] | [9] | [10] | [11]

C/C=C/C=C/C=C/C(=O)O[C@@H]1[C@@H](OC)C2=C(C(=O)N(C(CCC(=O)O)C(=O)O)C2)[C@@]2(C)CCCC(C)(C)[C@H]12 (some centres undefined)
inactive: [1] | [2] | [3] | [4] | [5] | [6] | [7] | [8] | [9] | [10] | [11]

O=C(/C=C/c1ccc(O)cc1)O[C@@H]1C[C@@](O)(C(=O)O)C[C@@H](O)[C@@H]1O
inactive: [1] | [2] | [3] | [4] | [5] | [6] | [7] | [8] | [9] | [10] | [11]

NC(=O)NCCCC(NC(=O)Cc1ccccc1)C(=O)O (centres undefined)
inactive: [1] | [2] | [3] | [4] | [5] | [6] | [7] | [8] | [9] | [10] | [11]

CC(=O)OC12CC(C)C(O)C1/C=C(/COC1OC(CO)C(O)C(O)C1O)CCC1C(/C=C(\C)C2=O)C1(C)C (centres undefined)
inactive: [1] | [2] | [3] | [4] | [5] | [6] | [7] | [8] | [9] | [10] | [11]

COc1cc(O)c2c(c1)C1(OC2=O)C(C)=CC(=O)C1O (centres undefined)
inactive: [1] | [2] | [3] | [4] | [5] | [6] | [7] | [8] | [9] | [10] | [11]

COC(=O)C1=CO[C@@H](O[C@@H]2O[C@H](CO)[C@@H](O)[C@H](O)[C@H]2O)[C@H]2[C@@H]1[C@H](O)C[C@]2(C)O
inactive: [1] | [2] | [3] | [4] | [5] | [6] | [7] | [8] | [9] | [10] | [11]

CCCCC(=O)N1c2ccccc2NC2=C(C(=O)CCC2)C1c1ccccc1Cl (centres undefined)
inactive: [1] | [2] | [3] | [4] | [5] | [6] | [7] | [8] | [9] | [10] | [11]

CC1=CC2=C(C)C(=O)C(C)(O)C(O)C2CO1 (centres undefined)
inactive: [1] | [2] | [3] | [4] | [5] | [6] | [7] | [8] | [9] | [10] | [11]

C/C=C(\C)C(=O)OC[C@H]1O[C@H](O[C@H]2O[C@H](CO)[C@@H](O)[C@H](O)[C@H]2O[C@@H]2O[C@H](CO)[C@@H](O)[C@H](O)[C@H]2O)[C@H](O[C@@H]2O[C@H](CO)[C@@H](O)[C@H](O)[C@H]2O)[C@@H](O)[C@@H]1O
inactive: [1] | [2] | [3] | [4] | [5] | [6] | [7] | [8] | [9] | [10] | [11]

O=C(OC(C(F)(F)F)C(F)(F)F)N1CCN(Cc2cccc(Oc3ccccc3)c2)CC1
inactive: [1] | [2] | [3] | [4] | [5] | [6] | [7] | [8] | [9] | [10] | [11]

CCN1CCN(C(=O)N[C@@H](C(=O)N[C@@H]2C(=O)N3[C@@H]2SC(C)(C)[C@@H]3C(=O)O)c2ccccc2)C(=O)C1=O
inactive: [1] | [2] | [3] | [4] | [5] | [6] | [7] | [8] | [9] | [10] | [11]

COc1cc(C(=O)OC[C@H]2O[C@@H](OC(C)(C)C(=O)O)[C@H](O)[C@@H](O)[C@@H]2O)cc(OC)c1O
inactive: [1] | [2] | [3] | [4] | [5] | [6] | [7] | [8] | [9] | [10] | [11]

NC(=O)c1ccc(F)c2c1C[C@@H](N(C1CCC1)C1CCC1)CO2
inactive: [1] | [2] | [3] | [4] | [5] | [6] | [7] | [8] | [9] | [10] | [11]

O=C(/C=C/N1C[C@@H]2C[C@@H]1CN2c1ccccn1)c1ccccc1O
inactive: [1] | [2] | [3] | [4] | [5] | [6] | [7] | [8] | [9] | [10] | [11]

Cc1cc(C(=O)N2Cc3cnn(C)c3Nc3ccccc32)ccc1CNC(=O)N1CCN(Cc2cc(O)cc(O)c2)CC1
inactive: [1] | [2] | [3] | [4] | [5] | [6] | [7] | [8] | [9] | [10] | [11]

O=C(Cn1c2ccccc2c2nc3n(c(=O)c21)CCS3)N1CCCC1
inactive: [1] | [2] | [3] | [4] | [5] | [6] | [7] | [8] | [9] | [10] | [11]

COc1cc2nc(=NC(=O)c3cccnc3)n3c(c2cc1OC)NCC3
inactive: [1] | [2] | [3] | [4] | [5] | [6] | [7] | [8] | [9] | [10] | [11]

CCOc1ccc(-c2cc(NC(=O)c3c(F)cccc3F)c(C(=O)O)s2)cc1
inactive: [1] | [2] | [3] | [4] | [5] | [6] | [7] | [8] | [9] | [10] | [11]

Cc1nc2ccccc2c(-c2ccc3c4c(ccnc24)CCO3)c1[C@H](OC(C)(C)C)C(=O)O
inactive: [1] | [2] | [3] | [4] | [5] | [6] | [7] | [8] | [9] | [10] | [11]

C=CC1(C)C=C2CC[C@H]3[C@@](C)(C(=O)O)CCC[C@]3(C)C2CC1 (some centres undefined)
inactive: [1] | [2] | [3] | [4] | [5] | [6] | [7] | [8] | [9] | [10] | [11]

COC(=O)C1=CO[C@@H](O[C@@H]2O[C@H](CO)[C@@H](O)[C@H](O)[C@H]2O)[C@@H]2[C@@H](C)[C@@H](O)C(O)[C@H]12 (some centres undefined)
inactive: [1] | [2] | [3] | [4] | [5] | [6] | [7] | [8] | [9] | [10] | [11]
